Assay results published in PubChem BioAssay.
Records with an inconclusive call do not appear. Calls of active or inactive are those of the source. Unless noted, the rule behind the calls is not given here.

How the values were obtained:
[1] = molecular target: ATP-dependent translocase ABCB1 (Homo sapiens) (UniProt P08183); test: MDR1 (ABCB1) efflux transporter inhibition, cell-based (AID 377; in the data active = fluorescence slope change above about 50%); conditions: MDR1-expressing cells, fluorescent substrate accumulation slope; stronger effect = higher value; concentration not given here
[2] = hESC survival regulators, cell-based (AID 493140); conditions: human embryonic stem cell survival screen; stronger effect = higher value;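 note: cells exposed to compounds for four days before counting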
[3] = circadian clock period modulators, cell-based, LOPAC library, luminescence reporter (AID 2774); conditions: circadian reporter cells, at 7 µM, actives lie on both sides;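 note: values are relative to mean of DMSO wells on each plate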
[4] = test system: Hepatitis C virus NS3 helicase; test: HCV NS3 helicase inhibitors, primary screen, biochemical, fluorescence polarization, LOPAC1280 library (AID 687035; in the data active = inhibition above about 37%); conditions: Purified HCV NS3 helicase, Cy5-dT15 ssDNA binding fluorescence polarization; stronger effect = higher value; concentration not given here
[5] = Cy5 fluorescence quenching or enhancement artefacts, artefact control for HCV NS3 helicase inhibitor project, biochemical, LOPAC1280 (AID 687037); conditions: Cy5-DNA-NS3h complex fluorescence interference counterscreen
[6] = liver-stage malaria parasite growth inhibition, primary screen, cell-based, HepG2, luciferase luminescence, HepG2 viability (AID 624349; in the data active = parasite load remaining mostly below about 12%, no sharp cut-off; inactive = mostly above about 10%;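 note: 100% = mean of DMSO negative control wells on the same plate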); conditions: P. berghei liver stage in HepG2, luciferase luminescence, concentration not given here; parasite load remaining: stronger effect = lower value; viability: measured here: HepG2 viability without parasites
[7] = kinase inhibitors against Plasmodium liver-stage infection, cell-based, known kinase inhibitor set, luminescence, hepatoma host viability (AID 624392); conditions: Plasmodium liver stage in hepatoma cells, luciferase luminescence, concentration not given here; liver cell % of control: measured here: host liver cell viability; parasite % of control: stronger effect = lower value;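 note: infected cells incubated roughly two days before readout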
[8] = test system: Neuropilin-2 / VEGF-C interaction (human); test: inhibitors of NRP2–VEGF-C binding, biochemical, microplate binding format, z-score (AID 743281); conditions: microplate NRP2/VEGF-C binding assay; stronger effect = lower value

Sequence of ATP-dependent translocase ABCB1 (Homo sapiens) (P08183 whole entry, looked up): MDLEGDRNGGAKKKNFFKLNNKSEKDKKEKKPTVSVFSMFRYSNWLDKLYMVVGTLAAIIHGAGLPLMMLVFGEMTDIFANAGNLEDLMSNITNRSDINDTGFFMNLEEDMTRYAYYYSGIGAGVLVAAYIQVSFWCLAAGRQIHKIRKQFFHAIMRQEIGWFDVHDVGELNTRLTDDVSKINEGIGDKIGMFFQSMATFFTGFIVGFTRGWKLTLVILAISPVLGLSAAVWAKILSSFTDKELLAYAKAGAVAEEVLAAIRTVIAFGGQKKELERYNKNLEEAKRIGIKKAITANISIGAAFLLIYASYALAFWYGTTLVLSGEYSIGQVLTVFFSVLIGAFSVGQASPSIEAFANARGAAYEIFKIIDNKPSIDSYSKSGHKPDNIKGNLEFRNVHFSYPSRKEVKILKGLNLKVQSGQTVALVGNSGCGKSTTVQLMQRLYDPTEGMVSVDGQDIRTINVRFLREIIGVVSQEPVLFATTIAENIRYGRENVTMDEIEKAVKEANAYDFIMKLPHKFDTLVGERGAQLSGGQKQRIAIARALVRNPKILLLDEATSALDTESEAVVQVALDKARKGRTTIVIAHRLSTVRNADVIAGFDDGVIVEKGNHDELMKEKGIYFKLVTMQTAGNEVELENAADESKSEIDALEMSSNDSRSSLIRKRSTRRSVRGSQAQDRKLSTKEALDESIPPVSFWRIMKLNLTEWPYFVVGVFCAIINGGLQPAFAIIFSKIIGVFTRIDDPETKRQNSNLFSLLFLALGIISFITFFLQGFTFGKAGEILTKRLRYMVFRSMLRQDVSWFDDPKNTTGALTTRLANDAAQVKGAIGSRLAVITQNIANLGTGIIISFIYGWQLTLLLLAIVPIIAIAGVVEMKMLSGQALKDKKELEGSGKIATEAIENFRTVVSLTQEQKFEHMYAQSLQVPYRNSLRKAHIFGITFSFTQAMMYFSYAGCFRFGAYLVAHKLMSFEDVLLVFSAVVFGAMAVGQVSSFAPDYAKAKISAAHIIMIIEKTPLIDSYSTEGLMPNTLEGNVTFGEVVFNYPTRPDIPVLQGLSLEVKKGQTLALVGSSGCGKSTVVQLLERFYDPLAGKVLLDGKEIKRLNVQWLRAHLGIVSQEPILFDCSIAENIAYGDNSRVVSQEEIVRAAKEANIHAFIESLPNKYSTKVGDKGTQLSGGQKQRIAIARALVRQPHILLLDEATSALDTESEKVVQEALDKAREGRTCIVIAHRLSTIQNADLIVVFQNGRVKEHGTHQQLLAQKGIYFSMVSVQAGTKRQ

## CC(=O)O[C@@H]1CC(O[C@@H]2C(C)OC(O[C@@H]3C(C)OC(OC4CCC5(C)C(CCC6C5CC(O)C5(C)C(C7=CC(=O)OC7)CCC65O)C4)C[C@H]3O)C[C@H]2O)OC(C)[C@H]1OC1OC(CO)[C@@H](O)[C@@H](O)[C@@H]1O (some centres undefined)
[1]
  fluorescence slope change: 3% (inactive)

## NCC1OC(OC2C(N)CC(N)C(O)C2O)C(N)C(O)C1O (centres undefined)
[1]
  fluorescence slope change: 14.1% (inactive)

## CN1[C@@H]2CCC[C@H]1CC(=O)C2
[1]
  fluorescence slope change: 53.5% (active)

## COc1cc(C(=O)OC2CC3CCC(C2)N3C)ccc1O (centres undefined)
[1]
  fluorescence slope change: 5.8% (inactive)
[2]
  survival: 1.67 (inactive)

## C[C@H](N)[C@@H](O)c1ccc(O)c(O)c1
[1]
  fluorescence slope change: 17.7% (inactive)

## CCOC(=O)NC1=C(N2CC2)C(=O)C(NC(=O)OCC)=C(N2CC2)C1=O
[1]
  fluorescence slope change: 17.2% (inactive)

## CN(CC(=O)O)/C(N)=N/P(=O)(O)O
[1]
  fluorescence slope change: 63.4% (active)

## CCN1C[C@]2(COC)CC[C@H](O)[C@@]34C5C[C@H]6C(OC)C5[C@](O)(C[C@H]6OC)C(O)(C(OC)C23)[C@@H]14 (some centres undefined)
[1]
  fluorescence slope change: -9.9% (inactive)
[2]
  survival: 4 (inactive)

## CC(=O)O[C@@H]1CC(O[C@@H]2C(C)OC(O[C@@H]3C(C)OC(OC4CC[C@@]5(C)[C@H](CC[C@]6(C)[C@]5(C)C[C@@H](O)[C@]5(C)[C@@H](C7=CC(=O)OC7)CC[C@@]56O)C4)C[C@H]3O)C[C@H]2O)OC(C)[C@H]1OC1OC(CO)[C@@H](O)[C@@H](O)[C@@H]1O (some centres undefined)
[2]
  survival: 0.333 (inactive)

## CN1CCC2=C[C@@H](O)C3OC(=O)c4cc5c(cc4C3[C@H]21)OCO5 (some centres undefined)
[1]
  fluorescence slope change: 1.8% (inactive)
[2]
  survival: 6.42 (inactive)

## COC(C)C(O)(C(=O)OCC1=CCN2CC[C@H](O)[C@@H]12)C(C)C (some centres undefined)
[1]
  fluorescence slope change: 29% (inactive)
[2]
  survival: 1.33 (inactive)

## CCCn1c(C)c(C(=O)c2ccc3ccccc3c2)c2ccccc21
[3]
  period change: -0.02 h (inactive)
[4]
  inhibition: -4% (inactive)
[5]
  fluorescence ratio (interference): 1 (inactive)

## CCN1C[C@]2(C)CC[C@H](O)C34C5C[C@H]6C(O)C5[C@](O)(C[C@@H]6OC)C(CC32)[C@@H]14 (some centres undefined)
[1]
  fluorescence slope change: -10.1% (inactive)
[2]
  survival: 6.75 (inactive)

## COc1cc2c(cc1O)C1Cc3ccc(OC)c(O)c3CN1CC2 (centres undefined)
[1]
  fluorescence slope change: 144% (active)
[2]
  survival: 1.58 (inactive)
[6]
  parasite load remaining: 63.3% (inactive)
  viability: 69.6%

## CCN1C[C@]2(COC)CC[C@H](OC)[C@]34C5C[C@@H]6[C@@H](OC)CC7(OCO[C@]7([C@H]13)[C@@H](O)C24)C5[C@H]6OC (some centres undefined)
[1]
  fluorescence slope change: 13% (inactive)
[2]
  survival: 6.42 (inactive)

## CN1[C@@H](C[C@@H](O)c2ccccc2)CCC[C@H]1C[C@H](O)c1ccccc1
[1]
  fluorescence slope change: 85.7% (active)

## CC1(C)C(C=C(Br)Br)C1C(=O)OC(C#N)c1cccc(Oc2ccccc2)c1 (centres undefined)
[2]
  survival: 82.3 (inactive)

## CCN1C[C@]2(COC)CC[C@H](O)C34C5C[C@@H]6C(OC)C[C@@](O)(C5[C@H]6OC(C)=O)[C@@H](CC32)[C@@H]14 (some centres undefined)
[2]
  survival: 21.1 (inactive)

## C[C@H]1O[C@@H](OC2CC[C@]3(C=O)[C@H]4CC[C@]5(C)[C@@H](C6=CC(=O)OC6)CC[C@@]5(O)[C@@H]4CC[C@]3(O)C2)C[C@H](O)[C@@H]1O (some centres undefined)
[2]
  survival: 1.42 (inactive)

## CC(C)C1C(=O)N2CCCC2C2(O)OC(NC(=O)C3CC4c5cccc6[nH]cc(c56)CC4N(C)C3)(C(C)C)C(=O)N12 (centres undefined)
[2]
  survival: 8 (inactive)

## CCC[C@@H]1C[C@@H](C(=O)N[C@H]([C@@H](C)O)[C@H]2O[C@H](SC)[C@H](O)[C@@H](O)C2O)N(C)C1 (some centres undefined)
[2]
  survival: 18.3 (inactive)

## CC1CC[C@]2(NC1)O[C@H]1C[C@H]3[C@@H]4CC[C@H]5C[C@@H](O)CC[C@]5(C)[C@H]4CC[C@]3(C)[C@H]1[C@@H]2C (some centres undefined)
[2]
  survival: 5.67 (inactive)
[6]
  parasite load remaining: 77.7% (inactive)
  viability: 73.9%

## O=S(=O)(c1c(O)c(Cl)cc(Cl)c1Cl)c1c(O)c(Cl)cc(Cl)c1Cl
[6]
  parasite load remaining: 27.4% (inactive)
  viability: 70.9%

## O=C1NC(=O)C(=Cc2ccc(-c3ccc(F)cc3O)o2)C(=O)N1
[7]
  liver cell % of control: 100%
  parasite % of control: 87.6% (inactive)

## NS(=O)(=O)c1ccc(-c2ccc(C=C3C(=O)NC(=S)NC3=O)o2)cc1
[7]
  liver cell % of control: 102%
  parasite % of control: 96.9% (inactive)

## CN(C(Cc1ccc(OOSOc2cccc3cnccc23)cc1)C(=O)N1CCN(c2ccccc2)CC1)S(=O)(=O)c1cccc2cnccc12 (centres undefined)
[6]
  parasite load remaining: 43.1% (inactive)
  viability: 153%

## N/C(=N\[N+](=O)[O-])N/N=C\c1ccc(-c2cccc([N+](=O)[O-])c2)o1
[6]
  parasite load remaining: 33.3% (inactive)
  viability: 91.9%

## NS(=O)(=O)c1ccc(-c2ccc(C=C3C(=O)NC(=O)NC3=O)o2)cc1
[7]
  liver cell % of control: 104%
  parasite % of control: 97.7% (inactive)

## CC[C@@H]1/C=C\C=C\C[C@H](C)[C@@H](O)[C@@H](C)C(=O)[C@H](C)[C@@H](O)[C@H](C)C(=O)[C@H](C)[C@@H](O)[C@H](C)/C=C/C(=O)O[C@H]2[C@@H](C)[C@@H](CC1)O[C@@]1(CC[C@@H](C)[C@@H](C[C@H](C)O)O1)[C@@H]2C
[8]
  outcome: inactive

## CCCCCCCCCCCCC/C=C/[C@@H](O)[C@@H](N)COP(=O)([O-])OCC[N+](C)(C)C
[2]
  survival: 95.8 (inactive)

## COC1=C[C@H]2C3=C([C@H]2C1=O)[C@@H](NC(C)=O)CCc1cc(OC)c(OC)c(OC)c13
[2]
  survival: 13.2 (inactive)
[6]
  parasite load remaining: 78.4% (inactive)
  viability: 74.3%

## CNS(=O)(=O)c1ccc(-c2ccc(C=C3C(=O)NC(=O)NC3=O)o2)cc1
[7]
  liver cell % of control: 99.7%
  parasite % of control: 111% (inactive)
